# A selection: hits, their analogues and other compounds. The true share with any hit is near 11%.
# PNC inhibitor: High Content Assay for Compounds that inhibit the Assembly of the Perinucleolar Compartment | AID 2417, 2010 | activity change (PNC), negative = inhibition, % at 10 µM | 140,000 compounds, 3.1% hits | PC3M PTB-GFP, PNC prevalence imaging, 16 h; stronger effect = lower value;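 active means readout at or below -70, meaning at least 70% loss of cells showing the perinucleolar compartment, a nuclear body marking cancer cells; inconclusive means readout between -30 and a set limit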;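 further: plate controls were DMSO wells for no effect and camptothecin positive control wells for full effect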
#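 PC3M cells stably expressing PTB-GFP, 750–1000 cells/well, treated 16 h at 37 °C with compound (23 nl of library stock), in duplicate. After paraformaldehyde fixation and Hoechst stain, imaged at 20x; PNC prevalence scored by image analysis.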
# IMPase inh: qHTS Assay for Identifying the Cell-Membrane Permeable IMPase Inhibitors. Inositol monophosphatase 1 (Rattus norvegicus), P97697. CHO-M1 cells, IP1 accumulation, HTRF TR-FRET ratio. inhibition (IP1 accumulation), % at 46.1 µM. 120,000 tested, under 10 active. AID 901, 2007; active means well fitted curve in the direction sought with a large enough effect in the signal ratio, not every such curve was filed as active; inconclusive means small, poorly fitted or top-dose-only effect, or a change in a side signal; inactive means no such curve, though single readings can be large or run the other way; the % refers to the signal ratio;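 further: cells stimulated with carbachol in lithium chloride buffer; plate controls were DMSO basal wells for no effect and reference inhibitor wells for full effect; higher means more IMPase inhibition seen as more IP1 and lower FRET ratio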
#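 The IP-One HTRF competitive assay in carbachol-stimulated CHO-M1 cells quantifies cellular IP1. Compounds spanned up to 46 uM final, and activity is expressed as AC50 from concentration-response fits of the ratio and donor data.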
# ALDH1A1 inh: qHTS Assay for Inhibitors of Aldehyde Dehydrogenase 1 (ALDH1A1); AID 1030, 2008; Aldehyde dehydrogenase 1A1 (Homo sapiens), P00352; Potency, µM (highest dose often 75.3 µM), for inactives: at the highest dose activity, negative = inhibition, usual class: inhibitors; 220,000 compounds, 7.3% hits; Purified ALDH1A1, NADH fluorescence, propionaldehyde substrate;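 further: potency means the concentration at half of the fitted maximal effect; plate controls were no enzyme wells and a reference inhibitor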
# ALOX12 inhib: qHTS Assay for Inhibitors of 12-hLO (12-human lipoxygenase). Polyunsaturated fatty acid lipoxygenase ALOX12 (Homo sapiens), P18054. purified 12-hLO, xylenol orange hydroperoxide absorbance. Potency, µM (top dose mostly 57.1 µM), for inactives: top-dose activity change, negative = inhibition, hits mostly inhibitors. 150,000 compounds, 0.12% hits. AID 1452, 2008; active means well fitted curve in the direction sought with a large enough effect; inconclusive means small, poorly fitted or top-dose-only effect, or another doubt; inactive means no such curve, though single readings can be large; an effect the other way counts as inactive or inconclusive; further: potency means the concentration at half of the fitted maximal effect; nearly all actives have a fitted effect of over 55% in size
#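 Purified human 12hLO (150 nM), preincubated 15 min with compound, then 40 uM arachidonic acid for 30 min, room temperature, Hepes pH 7.0 with 0.01% Triton X-100. Hydroperoxide detected by ferrous iron/xylenol orange; 573/405 nm absorbance ratio gives reaction progress.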
# HPGD block: qHTS Assay for Inhibitors of HPGD (15-Hydroxyprostaglandin Dehydrogenase); 15-hydroxyprostaglandin dehydrogenase [NAD(+)] (Homo sapiens), P15428; purified HPGD, NADH fluorescence kinetic, PGE2 substrate; Potency, µM, for inactives: at the highest dose activity change, negative = inhibition, usual class: inhibitors; 150,000 compounds, 4.3% hits; AID 894, 2007; further: potency means the concentration at half of the fitted maximal effect
#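 20 nM HPGD preincubated 15 min at room temperature with compound in 50 mM Tris-HCl pH 8, 0.01% Tween 20. Started with 1 mM NAD+ and 30 uM prostaglandin E2; NADH fluorescence (360/450 nm) read 5 times over 30-s intervals, last minus first.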
# IMPase Li cell: qHTS Assay for Identifying the Cell-Membrane Permeable IMPase Inhibitors: Potentiation with Lithium; CHO-M1 cells, IP1 TR-FRET (IP-One), carbachol + lithium; 210,000 compounds, 0.35% hits; Potency, µM (series often up to 59.4 µM), for inactives: at the top dose activity, negative = IMPase inhibition, usual class: inhibitors; active means well fitted curve in the direction sought with a large enough effect; inconclusive means small, poorly fitted or top-dose-only effect, or another doubt; inactive means no such curve, though single readings can be large; an effect the other way counts as inactive or inconclusive;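 further: IP1 builds up when IMPase is blocked and the TR-FRET signal falls; potency means the concentration at half of the fitted maximal effect; plate controls were basal vehicle for no effect and high inhibitor control for full effect; nearly all actives have a fitted effect of over 50% in size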
#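 Steps: plate 2000 CHO-M1 cells per well and culture 16–30 h; add compound and lithium; incubate 30 min, 37C; add d2-IP1 tracer and Eu cryptate anti-IP1 antibody in lysis buffer; read after 10 min at room temperature.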
# * marks the source's active call; other numbers are inactive results; ? = inconclusive; · = no result given; [ ] = remark or other dose. Unless noted, the call rests on the fitted dose curve; in most records, active means well fitted inhibition curve with a large enough effect (not every such curve was filed as active); inconclusive means small, poorly fitted or top-dose-only effect, or another doubt; inactive means no such curve, though single readings can be large or run the other way. Unless noted, on the % scale 0 is the no-effect control and ±100 the full control effect.
SMILES,PNC inhibitor,IMPase inh,ALDH1A1 inh,ALOX12 inhib,HPGD block,IMPase Li cell
O=C(NCCN1C(=O)C2C3C=CC(C3)C2C1=O)Nc1ccc(Br)cc1 (configuration not stated),?,6,11µM*,-4%,-11%,8%[38.3 µM]
CC(C)CCn1cnc2c(cnn2-c2ccc(F)cc2)c1=O,0,-8,?,0%,11µM*,2%[38.3 µM]
O=C(NC(=S)Nc1ccc(S(=O)(=O)NC2CCCCC2)cc1)c1cccs1,?,5,2%,5µM*,·,·
O=C(Nc1ccc2nc(-c3ccco3)[nH]c2c1)c1cccs1,326,8,7.1µM*,9%,?,8%
CCOc1cc(C=C(C#N)C#N)ccc1Oc1ccc([N+](=O)[O-])cn1,·,·,3.2µM*,·,·,11%
COc1cccc(-c2nnc3sc(-c4ccccn4)nn23)c1,23,11,-1%,-12%,22µM*,17%[38.3 µM]
Cc1cc(NC(=O)CSc2cn(CCNC(=O)c3ccccc3)c3ccccc23)no1,-30,10,?,-8%,3%,-7%[38.3 µM]
NS(=O)(=O)c1cccc2c1c([N+](=O)[O-])cc1nc(O)c(O)nc12,·,10,-3%,-16%,16µM*,26%
NNC(=O)CS(=O)(=O)Nc1ncccn1,·,·,16%[13.5 µM],3%[11.4 µM],-8%,-8%
CCOC(=O)C1=C(C)Nc2ccc(C)cc2S1,1,4,-1%,?,-12%,12%[38.3 µM]
O=S(=O)(/N=C/c1c(O)ccc2ccccc12)c1cccs1,32,-4,11µM*,0%,?,15%[38.3 µM]
COc1c(O)cc2c(=O)oc3c(OC)c(O)cc4c(=O)oc1c2c34,·,·,?,·,5µM*,37%
Cc1ccc(-c2c(C(=O)N(C)Cc3ccccc3)oc(=O)c3ccccc23)cc1,28,·,1.8µM*,-2%,-13%,8%
COc1cc(NCCC(=O)O)c2ncccc2c1,·,·,22%[13.5 µM],-4%[11.4 µM],-14%,-1%
Cc1ccc2c(Cl)c(C(=O)NCC3CCCO3)sc2c1 (configuration not stated),35,-1,-9%,-4%,14µM*,1%[38.3 µM]
CNC1CC(N)[C@H](O)[C@@H](O[C@@H]2OC(CO)C3OC4(OC(C(N)CO)C(O)C(O)C4O)O[C@@H]3[C@H]2O)C1O (some centres not stated),·,·,6%,4%,-1%,-7%
O=C(NCC1CCCO1)c1ccc(C(=O)NCC2CCCO2)cc1 (configuration not stated),13,-4,0%,1%,-10%,1%
Cc1ccc(NC(=O)CN(c2ccccc2)S(=O)(=O)N(C)C)cc1Cl,·,9,·,·,·,·
CCn1c(=O)c(-[n+]2ccccc2)c(O)c2ccccc21,-3,-3,25µM*,4%,-7%,0%
CN(C)C(=O)c1ccc(NC(=O)c2cncc(Br)c2)cc1,-100*,3,6%,-4%,-25%,4%
Cc1ccc(NC(=S)N/N=C/c2ccc(Cl)c([N+](=O)[O-])c2)cc1,-9,2,17%,6%,0%,10%[38.3 µM]
COc1cc(NS(=O)(=O)c2ccc(NC(=O)C(C)Oc3ccc(Cl)cc3Cl)cc2)nc(OC)n1 (configuration not stated),·,4,·,·,·,·
c1ccc(CCN(Cc2ccccc2)C2CCN(C3CCCC3)CC2)cc1,·,·,40µM*,·,·,30%
O=C(NCCCn1ccnc1)c1ccc(S(=O)(=O)N2CCOCC2)cc1,·,·,6%,·,·,-10%
CC(C)Cn1c2c(c(O)c(C(=O)Nc3nccs3)c1=O)CCCC2,15,1,14µM*,-9%,-5%,-3%[38.3 µM]
